# ATXN viability: cell viability loss in ATXN counter-screen. S2 cells (HEK-293 line with an ATXN2-luciferase reporter) viability, CellTiter-Fluor protease fluorescence, 24 h. Potency, µM (highest dose often 56.7 µM), most hits filed as cytotoxic. 0.49% of 400,000 active; note: potency is the fitted concentration of half-maximal effect; nearly all actives have a fitted effect of over 40% in size
# IL1B secr inh: inhibitors of inflammasome signaling (IL-1 beta secretion); THP-1 LPS/ATP IL-1B secretion, AlphaLISA, 16 h; active compounds read low; activity change, % at 57.5 µM; 4.7% of 360,000 active; AID 743279; in the data active = activity change below about -50%; inconclusive = mostly about -30% to -49%; note: % is set by controls: 0 for no effect and ±100 for the full control effect
#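 Secreted IL-1B measured by AlphaLISA bead assay after 16 h compound exposure of THP-1 cells; compounds (final up to 57.5 uM) added 1 h before LPS (250 ng/mL) and ATP (1.25 mM) stimulation; lower signal means less secretion.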
# SW480 rerep: DNA re-replication induction in SW480 cells | SW480 DNA re-replication, Hoechst DNA content imaging, 48 h | Potency, µM (series often up to 46.1 µM), for the others: at the highest dose re-replication activation, actives largely listed as activators | 1.8% of 340,000 active | AID 624297; note: potency is the fitted concentration of half-maximal effect; % of control where 0% means no effect; nearly all actives have a fitted effect of over 55% in size
#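 First, 250 cells per well were seeded. Next, compound or vehicle (23 nL) was pinned in, plates sat 48 hr at 37 C. Finally Hoechst was added for 40 min before fluorescence scanning.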
# MCF10A rereplic: DNA re-replication induction in MCF 10a cells; Potency, µM (titrated, usually from 46.1 µM), without a hit: top-dose activity, positive = re-replication, most hits filed as activators; 2.9% of 350,000 active; AID 624296; MCF 10A DNA re-replication, Hoechst nuclear intensity, 48 h; note: potency is the fitted concentration of half-maximal effect; % of control where 0% means no effect; nearly all actives have a fitted effect of over 50% in size
# PINK1 modulator: modulators of PINK1 expression; Potency, µM (highest dose often 76.6 µM), for the others: top-dose activation (PINK1 increase), actives largely listed as activators; AID 624263; 0.2% of 410,000 active; PINK1 immunofluorescence, high-content cytometry, 24 h; active = well fitted activation curve with a large enough effect; inconclusive = small, poorly fitted or top-dose-only effect; cell line not stated here; note: potency is the fitted concentration of half-maximal effect; % of control where 0% means no effect; nearly all actives have a fitted effect of over 65% in size
#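 Cells are seeded, rested 12 hours, then given compound at five concentrations or DMSO for 24 hours. After fixation, blocking and antibody staining, PINK1 amount and mitochondrial localization are scored; CCCP serves as control.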
# ATXN2 expr inh: inhibitors of ATXN2 expression | Potency, µM (top dose mostly 57 µM), inactives show top-dose activity change, negative = inhibition, usual class: inhibitors | HEK-293 ATXN2-luciferase reporter, luminescence, 24 h | 0.72% of 360,000 active | AID 1745845; note: potency is the fitted concentration of half-maximal effect; % is set by controls: 0 for no effect and ±100 for the full control effect; nearly all actives have a fitted effect of over 55% in size
#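 ATXN2-luciferase reporter cells (luciferase flanked by upstream and downstream ATXN2 gene portions) were treated 24 h at 37 °C with compounds at up to 57 uM. SteadyGlo luminescence gave expression; GF-AFC fluorescence gave viability.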
# An asterisk follows results filed as active; i = inactive; ? = inconclusive; · = not tested or not shown; [ ] = dose if it differs, or a comment. A selection: hits, their analogues and other compounds. The true share with any hit is near 7.1%. Unless noted, calls come from the whole dose curve; as a rule, active = well fitted curve in the direction sought with a large enough effect; inconclusive = small, poorly fitted or top-dose-only effect, or another doubt; inactive = no such curve, though single readings can be large; an effect the other way counts as inactive or inconclusive.
SMILES,ATXN viability,IL1B secr inh,SW480 rerep,MCF10A rereplic,PINK1 modulator,ATXN2 expr inh
Cc1cc2nc3ccc(=[N+](C)C)cc-3sc2cc1N,13µM*,-17,?,-5%,-1%,7.1µM*
O=C(Nc1ccc2nc(-c3ccco3)c(-c3ccco3)nc2c1)N1CCN(c2ccccn2)CC1,i,-57*,?,?,1%,-28%
CCn1[nH]c(=O)c(=Nc2c(C)n(C)n(-c3ccccc3)c2=O)cc1-c1ccc(Cl)cc1,i,-52*,-5%,1%,-3%,-6%
COc1ccc2sc(N(Cc3cccnc3)C(=O)C3COc4ccccc4O3)nc2c1 (stereo unspecified),·,·,·,·,-1%,·
Cc1nc(COC(=O)c2ccc(CO)cc2)cs1,i,-19,2%,2%,0%,8%
CN(C)[C@@H]1C(=O)C(C(N)=O)=C(O)[C@@]2(O)C(=O)C3=C(O)c4c(O)cccc4C[C@H]3C[C@@H]12,i,·,·,·,·,-11%
COCCNc1nc(NCc2cccs2)nc2ccsc12,i,-90*,·,·,9%,-7%
Cc1cc(/C=C(/C#N)c2cccc(F)c2)c(C)n1-c1cccnc1,i,-89*,?,?,-4%[38.3 µM],7%
CNC(=O)/C(C#N)=c1\s/c(=C/C(=O)OC)c(=O)n1-c1ccccc1,i,3,1%,22%,2%,-1%
CCCCNc1nc(Oc2ccc(=O)n(-c3ccccc3)n2)nc(N(C)C)n1,i,·,·,·,2%,-8%
COc1ccc(CCNC(=O)CSc2ccccn2)cc1OC,i,0,?,-7%,1%,·
COc1ccc(S(=O)(=O)Nc2cccc(S(=O)(=O)N3CCCCCC3)c2)cc1,i,11,8%,-6%,-2%,3%
CC(NC(=O)COc1ccccc1-c1ccccc1)c1ccccc1 (stereo unspecified),i,-23,10%,4.6µM*,4%,-12%
CC(=O)N[C@@H]1[C@H](O[C@@H]2c3ccc(c(Cl)c3)Oc3cc4cc(c3O[C@H]3O[C@H](CO)[C@@H](O)[C@H](O)[C@H]3NC(=O)CCCCCCCC(C)C)Oc3ccc(cc3Cl)C[C@H]3NC(=O)[C@H](N)c5ccc(O)c(c5)Oc5cc(O)cc(c5)[C@H](NC3=O)C(=O)N[C@H]4C(=O)N[C@H]3C(=O)N[C@@H]2C(=O)N[C@@H](C(=O)O)c2cc(O)cc(O[C@H]4O[C@H](CO)[C@@H](O)[C@H](O)[C@H]4O)c2-c2cc3ccc2O)O[C@H](CO)[C@@H](O)[C@@H]1O,·,·,·,·,·,-3%
CC1(C)CC(NC(=O)c2cccc(S(=O)(=O)N(Cc3ccccc3)c3ccccc3)c2)CC(C)(C)N1,?,-81*,?,8%,-4%,?
CCSc1nnc(NC(=O)C(C)(C(F)(F)F)C(F)(F)F)s1,i,-1,-8%,13%,25µM*,?
O=C(Nc1nc2c(Cl)cccc2s1)c1ccc([N+](=O)[O-])o1,?,-11,-5%[9.22 µM],?,?,?
CC(=O)N1c2ccc(S(=O)(=O)NCC3CCC(C(=O)Nc4cc(C)ccn4)CC3)cc2CC1C (stereo unspecified),i,-78*,?,16%,1%,?
CCN(CC)c1ccc(CNc2nc3ccccc3n2CCN2CCOCC2)cc1,i,-76*,-13%,28%,?,?
CCN(C(=O)C1CCCN(S(=O)(=O)c2c(C)noc2/C=C/N(C)C)C1)c1cccc(C)c1 (stereo unspecified),?,·,·,·,1%,?
N#C/C(=C/c1ccc(-c2ccccc2[N+](=O)[O-])o1)C(N)=O,i,-9,6%,6%,25%,-26%
CC(C)(C)c1nc(SCC(=O)NC2CCCC2)c2ccccc2n1,i,-62*,-9%,-6%,5%,2%
COC(=O)C1(C)COP(=O)(Nc2ccc(OC)cc2)OC1 (stereo unspecified),i,24,·,·,0%,2%
Cc1ccc2c(c1)c(/C=C/c1cc[n+](C)cc1)c(C)n2C,i,-63*,-1%,25%,?,·
Cc1ccc2nc3c(cc2c1)CN(Cc1ccco1)C(=NCC1CCCO1)S3 (stereo unspecified),i,-15,?,16%,4%,-7%
Cc1cccc(NC(=O)c2ccc(C(=O)Nc3cccc(C)c3)nc2)c1,?,43,?,7.3µM*,7%,-19%

# Source: PubChem
